BRCA1 expr act = increases BRCA1 expression | MCF7-BRCA1-FFLuc reporter, luminescence, 48 h; response scale: scaled: vehicle 0%, 10 µM genistein 100% | Potency, µM (highest dose often 46.1 µM), most hits filed as activators | 380,000 tested, 1.1% active | AID 624202; note: nearly all actives have a fitted effect of over 80% in size
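Compounds are tested at multiple concentrations on MCF7 BRCA1-luciferase reporter cells seeded at 2000 per well; after 48 h, a single luminescence end-point is taken and curves fitted to the normalized data.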
PLK1 PBD block = PLK1 (human) polo-box domain binding inhibition; Potency, µM, hits mostly inhibitors; P53350; Plk1 PBD binding of FITC phosphopeptide, fluorescence polarization; 360,000 tested, 2.8% active; note: series mostly up to about 57 µM; nearly all actives have a fitted effect of over 65% in size
Target sequence (P53350 whole entry, looked up, the tested form may be a part): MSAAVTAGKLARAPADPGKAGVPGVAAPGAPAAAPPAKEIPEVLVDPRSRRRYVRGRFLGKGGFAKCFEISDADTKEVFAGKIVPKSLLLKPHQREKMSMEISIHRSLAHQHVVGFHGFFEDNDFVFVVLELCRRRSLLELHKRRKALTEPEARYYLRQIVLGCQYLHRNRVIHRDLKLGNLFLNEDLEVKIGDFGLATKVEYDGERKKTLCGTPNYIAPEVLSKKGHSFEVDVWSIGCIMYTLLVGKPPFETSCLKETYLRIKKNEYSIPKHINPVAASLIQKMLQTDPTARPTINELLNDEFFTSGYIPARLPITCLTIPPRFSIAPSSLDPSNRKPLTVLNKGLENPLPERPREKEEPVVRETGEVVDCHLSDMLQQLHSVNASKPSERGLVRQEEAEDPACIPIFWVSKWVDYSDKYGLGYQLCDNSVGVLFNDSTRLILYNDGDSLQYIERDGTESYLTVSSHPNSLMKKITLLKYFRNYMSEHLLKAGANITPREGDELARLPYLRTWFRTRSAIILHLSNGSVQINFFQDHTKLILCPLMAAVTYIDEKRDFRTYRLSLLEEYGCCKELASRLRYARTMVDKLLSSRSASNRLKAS
VDR inh = blocks the human vitamin D receptor; P11473; VDR-SRC2-3 peptide fluorescence polarization, 2 h; Potency, µM, most hits filed as inhibitors; 400,000 tested, 0.93% active; AID 504847
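Compounds are added to VDR with labelled SRC2-3 coactivator peptide and held 2 h at room temperature. Inhibition of the VDR–peptide interaction is then read as a change in fluorescence polarization.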
Tb PFK block = inhibitors of T. brucei phosphofructokinase; Potency, µM (series often up to 57.5 µM), actives largely listed as inhibitors; O15648; T. brucei PFK, ADP-Glo luminescence; AID 485367; 330,000 tested, 0.17% active; note: nearly all actives have a fitted effect of over 60% in size
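In TEA buffer at pH 8.0 with 5 mM MgCl2, enzyme (1.25 nM) converted F6P (0.5 mM) and ATP (0.1 mM) for 45 min at room temperature. ADP product was read by luciferase luminescence.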
Numbers stand for hits; 0 = inactive; ? = inconclusive; - = no result shown; ! = not active in a repeat; [ ] = dose if it differs, or a comment. The list is not random: actives were taken first. Their share in the collection is about 3.9%. Calls come from the whole dose curve; as a rule, active = well fitted curve in the direction sought with a large enough effect; inconclusive = small, poorly fitted or top-dose-only effect, or another doubt; inactive = no such curve, though single readings can be large; an effect the other way counts as inactive or inconclusive.

SMILES	BRCA1 expr act	PLK1 PBD block	VDR inh	Tb PFK block
CC(=O)Nc1ccc2nc3ccccc3nc2c1	5.6µM	?	0	0
Cc1ccc(S(=O)(=O)/N=C2\C=C(NS(=O)(=O)c3ccccc3)C(=O)c3ccccc32)cc1	0	15µM	?	-
O=C(Cc1ccc(Cl)cc1)Nc1cccc(S(=O)(=O)Nc2ccccc2F)c1	0	0	0	0
O=C(Cc1cccs1)N/N=C/C=C\c1ccco1	0	0	0	0
Cc1nn(-c2ccccn2)c2c1-c1nc(N)sc1CC2	0	-	-	-
Cc1ccc(NC(=O)CCS(=O)(=O)c2ccc3nc(C)sc3c2)cc1	0	27µM	0	0
CC1CCCN(c2nc3c(-c4ccc(Cl)cc4)nnn3c3ccccc23)C1 (centres undefined)	0	-	0	-
CCOC(=O)c1c[nH]c2c(Cl)c(Cl)ccc2c1=O	0	27µM	0	0
CCN1CCN(CC(=O)N2N=C(c3ccc(OC)cc3)CC2c2ccc(OC)cc2)C(=O)C1=O (centres undefined)	0	27µM	0	0
CCCc1nc(SCC(=O)c2ccc3c(c2)NC(=O)CO3)[nH]c(=O)c1CC	0	19µM	?	-
O=c1[nH]n(-c2ccccn2)c(=O)c2ccccc12	0	29.9µM	?	0
Cc1ccc(Cn2c(=O)n(-c3ccc(C)c(C)c3)c(=O)c3c(C)c(C)sc32)cc1	-	-	0	-
CNC(=S)N(Cc1ccco1)Cc1cc2cc3c(cc2[nH]c1=O)OCCO3	0	27µM	0	0
CCOC(=O)c1c[nH]c2c(C)ccc(Cl)c2c1=O	0	19µM	79µM	0
COc1ccccc1/C=C/c1cncc(/C=C/c2ccccc2OC)c1	0	-	-	-
COc1cccc(-n2c(-c3ccc(Cl)cc3)cc3c2CC(C)(C)CC3=O)c1	-	-	0	-
COCc1nnc(NC(=O)C2CCN(C(=O)c3ccco3)CC2)s1	0	26.7µM	0	0
COc1cccc(S(=O)(=O)NCc2ccc(C(=O)N3CCN(C)CC3)cc2)c1	0	0	0	0
Cc1cccc2c(=O)[nH]c3c(-c4nc(-c5ccc(Cl)cc5)cs4)c(O)cn3c12	0	-	-	-
O=C(CSc1nc2ccccc2c(=O)n1NC(=O)c1ccccc1)c1ccccc1	0	0	0	0
O=C1/C(=C\c2ccccc2)CN(C(=O)CCN2CCCCC2)C/C1=C/c1ccccc1	0	?	32µM	-
CC(/C=C1\SC(=S)N(C(C(=O)O)c2ccccc2)C1=O)=C\c1ccccc1 (centres undefined)	0	27µM	0	0
O=C(/C=C/c1ccccc1)Nc1cccc(C(=O)NCCCCc2ccccc2)c1	0	0	0	-
Clc1ccc(C2=NNC(=NCc3ccc4c(c3)OCO4)SC2)cc1	0	16.8µM	?	0
Cc1cc(=O)nc2c3ccccc3n(C(C)C(=O)NCCC(C)C)n12 (centres undefined)	0	27µM	0	0
SMILES	BRCA1 expr act	PLK1 PBD block	VDR inh	Tb PFK block
CC1=C(C(=O)N2CCCCCC2)CC(CC(=O)NCCN2CCOCC2)C(=O)N1Cc1ccccc1 (centres undefined)	0	0	-	-
O=C(c1ccco1)N1CCN(C(c2ccccc2)c2nnnn2Cc2cccs2)CC1 (centres undefined)	0	0	0	0
CCc1ccccc1NC(=O)C(CC)Sc1ncnc2c1sc1ccccc12 (centres undefined)	-	-	0	-
Cc1nc2ccc(NC(=O)Cc3cccc(F)c3)cc2s1	0	0	0	0
CC[C@H](C)[C@@H](NC(=O)O[C@H]1C(=O)c2cc(OC)ccc2O[C@@H]1c1ccc(OC)c(Br)c1)C(=O)OC	-	-	0	-
CCCSc1nc(O)c(C(c2ccc(OC)c(O)c2)c2c(O)nc(SCCC)n(C)c2=O)c(=O)n1C	0	9.5µM	35µM	0
CCOC(=O)[C@]12Cc3c(cc(OC)c(OC)c3OC)[C@H]1N(Cc1ccccc1)C(=O)c1cc(F)c(F)cc12	0	?	-	-
CN1CCc2nc3sc(C(=O)Nc4ccccc4C(F)(F)F)c(N)c3cc2C1	-	-	0	-
COc1ccc(C(=O)[C@]2(C)C=C(c3ccc(OC)cc3)[C@H](C)C2)cc1	-	-	0	-
COc1ccc(-n2nc(C(=O)Nc3ccccc3OC)c3c4ccccc4n(C)c3c2=O)cc1Cl	-	-	0	-
COc1ccccc1-n1cnnc1SCC(=O)Nc1cc(C(C)(C)C)nn1-c1ccccc1	0	3.36µM	0	0
COc1cccc(OC)c1C(=O)Nc1ccc2c(c1)CCCN2S(=O)(=O)c1ccc(C)cc1	0	10.6µM	?	0
Cc1nc2ccccc2nc(=O)c1NNc1ccccc1	5.01µM!	0	0	0
Cc1ccc(-c2ccc(CCC(=O)O)n2-c2ccc(C(=O)O)cc2)cc1	0	0	?	0
COCCNC(=O)C1CCCN(C(=O)c2ccc3c(c2)C(C)(C)CCC3(C)C)CC1 (centres undefined)	0	0	-	-
Cc1ccc(O)c(NC(=O)c2nc3nc(C)cc(C(F)F)n3n2)c1	0	-	0	-
O=C(Nc1cccc(O)c1)c1ccc([N+](=O)[O-])cc1Cl	5µM	0	0	0
COc1cc(C2Nc3ccccc3C(=O)N2c2ccccc2)ccc1O (centres undefined)	7.9µM	0	0	0
O=C(O)CCS(=O)(=O)c1nc(-c2cccs2)cc(C(F)(F)F)n1	0	?	?	0
CCCn1c(SCc2ccc(Cl)cc2)nc2c1c(=O)[nH]c(=O)n2C	0	21µM	0	0
Nc1nc2c(ncn2-c2ccccc2)c(=O)[nH]1	0	0	0	-
CC(Cc1cccs1)NC(=O)Nc1ccc([N+](=O)[O-])cc1 (centres undefined)	5.6µM	0	0	0
CCOC(=O)C1=C(O)c2ccccc2C(=O)/C1=C\c1ccc(CC)cc1	0	2.99µM	3.55µM	0
CCOC(=O)[C@]12Cc3c(cc(OC)c(OC)c3OC)[C@H]1N(CCC(=O)OC)C(=O)c1cc(OC)ccc12	0	12µM	-	-
COc1ccccc1CN1CCc2c([nH]c3ccccc23)C1	0	0	0	0
SMILES	BRCA1 expr act	PLK1 PBD block	VDR inh	Tb PFK block
CC1=NN(c2ccccc2)C(=O)/C1=C\c1ccc(Oc2ccc([N+](=O)[O-])cc2[N+](=O)[O-])cc1	0	1.89µM	?	0
CCN(CC)S(=O)(=O)c1ccc2nc(NC(=O)c3ccc(Br)o3)sc2c1	-	-	0	-
O=C1c2ccccc2-c2onc3ccc(NCc4ccco4)c1c23	0	3.36µM	?	0
CC(=O)c1sc(N/N=C\c2ccc(Br)cc2)nc1C	3.55µM	0	0	0
COc1ccc(C(=O)Nc2nnc(S(=O)(=O)N3CCN(c4ccc(C)cc4)CC3)s2)cc1	-	-	0	-
Cc1nc2ccc(NC(=O)N3CCSCC3)cc2s1	0	0	0	0
O=C(COc1ccccc1)N(Cc1cccc(F)c1)C1CCS(=O)(=O)C1 (centres undefined)	0	0	0	0
O=c1[nH]c(=O)c2[nH]c(=S)[nH]c2[nH]1	0	8.44µM	?	-
CCC(c1nnnn1Cc1ccco1)N(Cc1cc2cc(C)cc(C)c2[nH]c1=O)CC1CCCO1 (centres undefined)	0	3.4µM	0	0
CN(C(=O)C1=CC(c2ccc3c(c2)OCO3)=NS(=O)(=O)N1C)c1ccccc1	-	-	0	-
N#C/C(=C\c1c(Cl)cccc1Cl)c1nc2ccccc2o1	0	0.42µM	0	0
Cc1cccc[n+]1CC(=O)c1ccc2c(c1)OCCO2	0	26.7µM	0	0
CCCCOc1ccc(C(=O)NCC(=O)OC2CCOC2=O)cc1 (centres undefined)	0	?	0	-
Cc1cc2cc3c(cc2nc1SCc1ccc(C(=O)O)cc1)OCCO3	0	29.9µM	0	0
